From PubChem BioAssay
Only a selection was taken, and hits are over-represented in it overall.
SF1 inhibitor – SF-1 (human) inhibition. Q13285. hit rate 0.55% among 65,000. CHO-K1 Gal4-SF-1 LBD luciferase reporter. inhibition, % at 10 µM;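 active = inhibition above the mean inhibition of all tested compounds plus 3 SD, cut at about 48% in these data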
Target sequence (Q13285 whole entry, looked up, the tested form may be a part): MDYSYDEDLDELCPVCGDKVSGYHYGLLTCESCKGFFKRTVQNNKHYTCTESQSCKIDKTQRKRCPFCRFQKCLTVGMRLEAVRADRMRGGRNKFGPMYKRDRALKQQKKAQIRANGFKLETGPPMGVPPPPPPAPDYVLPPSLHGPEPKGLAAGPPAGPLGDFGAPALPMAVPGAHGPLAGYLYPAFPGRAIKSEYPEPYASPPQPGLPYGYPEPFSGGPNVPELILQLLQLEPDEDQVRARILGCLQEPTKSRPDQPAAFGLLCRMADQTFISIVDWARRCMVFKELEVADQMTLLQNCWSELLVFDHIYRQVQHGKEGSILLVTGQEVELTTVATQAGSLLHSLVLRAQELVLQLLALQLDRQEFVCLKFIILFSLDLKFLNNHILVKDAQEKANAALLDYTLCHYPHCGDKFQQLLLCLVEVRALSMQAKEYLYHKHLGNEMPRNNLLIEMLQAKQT
Large screens that a line does not name were inactive.

CCOC(=O)c1sc(Nc2nc3c(OC)cccc3s2)nc1C	none
CN(c1ccccc1)c1nc2ccsc2c(=O)s1	none
COCCn1c(C)cc(C(=O)COC(=O)c2ccc3ncsc3c2)c1C	none
CCOC(=O)N1CCC(c2nc(C)sc2C(=O)O)CC1	none
COc1ccc(N2CCN(C(c3cccs3)C(C)NC(=O)c3ccco3)CC2)cc1 (stereo unspecified)	none
Cc1cc(C)nc(Nc2nc(=O)c3ccccc3s2)n1	none
Cc1nn(-c2nc3ccccc3s2)c(C)c1Oc1ccccc1O	none
N#C/C(=C\c1ccc(O)c(O)c1)C(=O)NCCCc1ccccc1	SF1 inhibitor 69
COc1ccc(-c2noc(C3CCCN(C(=O)CCc4ccccc4)C3)n2)cc1 (stereo unspecified)	none
O=c1cc(CSc2nnc(-c3ccccc3)o2)c2ccccc2[nH]1	none
CCCCSC1=C(C#N)C(c2ccccc2C)C(C(=O)OCC)C(=O)N1 (stereo unspecified)	none
CCOC(=O)N1CCC(Nc2nc3ccccc3nc2NS(=O)(=O)c2ccc(Cl)cc2)CC1	none
CCOC(=O)c1snc(C(=O)NC2CCCCC2)c1N	none
Cn1c(SC2=CS(=O)(=O)c3ccccc32)nc2ccccc21	SF1 inhibitor 68
CC(C)c1nnc(NC(=O)C2CCN(c3nc4ccccc4s3)CC2)s1	none
Cc1sc2ncn3cnnc3c2c1C	none
O=C(CSc1cn(Cc2ccccc2)c2ccccc12)Nc1nccs1	none
Cc1cnc(NC(=O)c2ccco2)s1	none
COc1ccc(NC(=O)NCCCN2CCN(c3cc(C)ccc3C)CC2)cc1	SF1 inhibitor 49
Fc1ccc(-c2nnc(-c3ccc(Cl)cc3Cl)o2)cc1	none
CN(Cc1ccccc1)C(=O)CCNS(=O)(=O)c1ccc2c(c1)oc(=O)n2C	none
O=C(CCCSc1nc2ccccc2[nH]1)NC1=NCCS1	none
c1ccn2c(Cc3nnc4ccccn34)nnc2c1	none
CCOc1ccc2[nH]c(=O)c(CN(CCO)C(=O)c3ccc(F)cc3)cc2c1	none
CC(=O)Nc1ccc(SCC(=O)c2cc(C)n(Cc3cccs3)c2C)cc1	SF1 inhibitor 58
CC1(C)CC(=O)C(CC2=C(O)CC(C)(C)CC2=O)=C(O)C1	none
COc1cccc2sc(Nc3nc(-c4ccccn4)cs3)nc12	SF1 inhibitor 96
COc1ccc(-c2nnc(SCC(=O)c3cc(C)n(Cc4cccs4)c3C)o2)cc1	none
CCOC(=O)N1CCN(C(=O)c2ccc3c(SCC(=O)O)c4c(nc3c2)CCC4)CC1	none
COc1ccc(N2CCN(CCNC(=O)CCNS(=O)(=O)c3cccs3)CC2)cc1	none
Cc1ccc(NC(=O)c2ocnc2C)cc1Cl	none
CC(=O)Nc1ccccc1OCC(=O)c1cc(C)n(Cc2cccs2)c1C	SF1 inhibitor 70
Cc1c(NC(=O)Cn2nc(C(F)(F)F)c3c2CCCC3)c(=O)n(-c2ccccc2)n1C	none
CN(C(=O)C12CC3CC(CC(C3)C1)C2)C1CCS(=O)(=O)C1 (stereo unspecified)	none
C=CCn1c(C)cc(C(=O)CSc2nnc(NCc3ccccc3)s2)c1C	none
COc1cc2c(cc1OC)C(C)N(C(=O)C1COc3ccccc3O1)CC2 (stereo unspecified)	none
CCCn1c(C)cc(C(=O)CN2C(=O)c3ccccc3C2=O)c1C	none
COCCn1c(C)cc(C(=O)CSc2nc3ccccc3c(=O)[nH]2)c1C	none
Cn1c(N2CCN(C(=O)NCc3ccccc3)CC2)nc2ccccc21	none
COc1cccc(NC(=O)N2CCC(N3CCCCC3)CC2)c1	none
FC(F)C(F)(F)C1=CC(c2cccs2)=NCCN1	none
CCN(CC)S(=O)(=O)c1ccc(NC(=O)c2ccccn2)cc1	none
COC(=O)c1cc2oc3ccccc3c2n1Cc1ccccn1	none
O=C(NCc1ccco1)C1CCC(CNS(=O)(=O)c2cccc3cccnc23)CC1 (stereo unspecified)	none
CN(C)S(=O)(=O)c1ccc(C(=O)Nc2ccc(CN3CCCC3)cc2)cc1	none
O=S(=O)(c1ccccc1)N(C1=NCCS1)S(=O)(=O)c1ccccc1	none
CCN1C(=O)N(CN2CCOCC2)C2C1N(CN1CCOCC1)C(=O)N2CC (stereo unspecified)	none
O=C1c2ccccc2C(=O)N1CCN1CCc2ccccc21	none
CCOc1ccc2nc(N3CCCCCC3)sc2c1	none
CCOc1ccc(C(C)=O)cc1CSc1nnc(-c2cccs2)n1CC1CCCO1 (stereo unspecified)	none
Cc1ccc(Nc2nc(CSc3nnnn3-c3ccccc3)cs2)cc1	none
Fc1ccc(OCc2nn3cnnc3s2)cc1	none
CCCCN(CCCC)S(=O)(=O)c1ccc(C(=O)Nc2nnc(CSC)o2)cc1	SF1 inhibitor 55
CCCC(=O)N1CCN(c2ccc(NC(=O)c3cc4ccccc4o3)cc2Cl)CC1	SF1 inhibitor 48
CC(=O)Nc1cccc(NC(=O)c2cc3ccccc3o2)c1	none
c1ccc(-c2cn3nc(-c4ccccc4)sc3n2)cc1	SF1 inhibitor 51
CCOC(=O)c1cnc(-n2nc(C)cc2C)nc1NC1CCCCC1	SF1 inhibitor 87
CN1Cc2cc(C(=O)c3cc(Cl)cc(CSc4ncccn4)c3O)cnc2NC1=O	SF1 inhibitor 50
O=C(c1ccc(NC2=NC3CS(=O)(=O)CC3S2)cc1)N1CCc2ccccc2C1 (stereo unspecified)	none
CCOC(OCC)P(=O)(c1ccccc1)c1ccccc1	none
O=C(CSC1=NCCS1)Nc1ccnc2ccccc12	SF1 inhibitor 67
COc1ccc(C)cc1-n1nnnc1SCc1nc2ccccc2s1	none
COCCn1c(C)cc(C(=O)COC(=O)c2n[nH]c3ccccc23)c1C	SF1 inhibitor 67
CC1(C)Cc2c(c(-c3ccccc3)nc(N3CCCC3)c2C(N)=O)CO1	none
Cc1ccc(O)c(C(=O)c2cnc3c(c2)CN(CCC(C)C)C(=O)N3)c1	none
OC(COCC1COc2ccccc2O1)CN1CCN(c2ccccn2)CC1 (stereo unspecified)	none
O=S(=O)(c1ccc(Cl)s1)N1CCN(C/C=C/c2ccccc2)CC1	none
Cc1csc(SCC(=O)c2cc(C)n(Cc3cccs3)c2C)n1	SF1 inhibitor 60
Cc1noc(C)c1COC(=O)c1cccnc1SCC(=O)Nc1ccc2c(c1)OCO2	none
O=C(CCS(=O)(=O)c1ccc(Br)cc1)N1CCN(c2ccccc2F)CC1	none
CC(=O)c1ccc(N2CCN(c3ccc(C(F)(F)F)cn3)CC2)cc1	SF1 inhibitor 58
CCN(C(=O)c1cc(Cl)ccc1OC)C1CCCCC1	none
CCOC(=O)c1cnc(-n2nc(C)cc2C)nc1Nc1ccc2c(c1)OCO2	none
COc1ccccc1-c1nc2n(n1)C(c1cccs1)C(C(=O)Nc1cccnc1)=C(C)N2 (stereo unspecified)	none
Cc1nc(-c2ccccc2)sc1C(N)=O	none
CN1CCN(C(=O)c2cccc(COc3cc(Cl)ccc3Cl)c2)CC1	none
CCN(CC)C(=O)Oc1ccccc1NC(C)=O	none
O=C(c1ccc(F)cc1F)N(Cc1ccccn1)Cc1ccco1	none
O=C(CNc1ccc(Oc2ccccc2)cc1)N1CCOCC1	none
c1ccc(-c2csc(Nc3cccnc3)n2)nc1	none
Cc1ccc2c(c1)NC(=O)C(CC(=O)NCCCN1CCN(c3cc(Cl)ccc3C)CC1)O2 (stereo unspecified)	none
Cn1c(C(C#N)C(=O)c2ccco2)nc2ccccc21 (stereo unspecified)	none
Cc1cc(/C=N/n2cnnc2)c(C)n1-c1ccc(OCc2ccccc2F)cc1	SF1 inhibitor 84
COc1ccc(NC(=O)N2CCCC(c3nc(-c4ccc(C(C)C)cc4)no3)C2)cc1 (stereo unspecified)	SF1 inhibitor 59
CCc1ccc2oc(-c3cc(N=Cc4cccc(OC)c4O)ccc3O)nc2c1	SF1 inhibitor 51
CCc1nnc2c3cnn(-c4ccc(C)c(C)c4)c3ncn12	none
O=C(COc1ccccc1Cl)Nc1ccc(Cl)cn1	none
COc1cc(CSc2nnnn2-c2ccc(C)cc2)cc(OC)c1OC	SF1 inhibitor 62
